Assay results from PubChem BioAssay (Tox21).
Values joined by “and” are separate entries in the source; they are usually repeats but may differ in a detail not shown here. Equal values may be shown once. Records with an inconclusive call do not appear. Entries that show only a call come without a potency. Some structures have more than one record in an assay (separate samples or runs), and their calls can disagree. Active and inactive are the calls of the source. Unless noted, calls follow the shape of the dose curve; as a rule, active = well fitted curve in the direction sought with a large enough effect in the repeat runs; inconclusive = weak or mixed curves; inactive = no such curve, though single readings can be large; an effect the other way counts as inactive or inconclusive.

Assays:
[1] = A CellTox Green Cytotoxicity Assay to monitor cytotoxicity in HepG2 cells - 8 hour (AID 1224890); also: nearly all actives have a fitted effect of over 45% in size; also: potency is read from the fitted curve at half-maximal effect
How it was run: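 Continuous culture of HepG2 cells with a membrane-impermeant DNA dye; rising fluorescence marks dead cells. Compound exposure lasted up to 40 h at 37 C, with reads every 8 h from 0 h.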

[2] = qHTS assay to identify small molecule antagonists of the estrogen receptor alpha (ER-alpha) signaling pathway using the BG1 cell line in the presence of 0.1 nM 17-beta-estradiol - cell viability counter screen (AID 1259241); also: nearly all actives have a fitted effect of over 40% in size
How it was run: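 In this screen, hormone-deprived VM7Luc4E2 cells were seeded at 4,000 per well, dosed with compound and 0.1 nM estradiol final, and incubated 22 hr at 37C and 5% CO2; fluorogenic live-cell protease signal reported viability.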

[3] = qHTS assay to identify small molecule antagonists of the androgen receptor (AR) signaling pathway using the MDA cell line in the presence of 0.5 nM R1881 - cell viability counter screen (AID 1259242); also: nearly all actives have a fitted effect of over 45% in size; also: potency is read from the fitted curve at half-maximal effect
How it was run: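 Fluorescence from CellTiter-Fluor, which reports protease activity of live cells, was read 30 min after reagent addition to MDA-kb2 cells that had been incubated 16 hr with compound and 0.5 nM R1881.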

[4] = biological target: Estrogen receptor (Homo sapiens) (UniProt P03372); assay: qHTS assay to identify small molecule antagonists of the estrogen receptor alpha (ER-alpha) signaling pathway using the BG1 cell line in the presence of 0.1 nM 17-beta-estradiol (AID 1259244); also: nearly all actives have a fitted effect of over 50% in size; also: potency is read from the fitted curve at half-maximal effect
Chain of Estrogen receptor (Homo sapiens) (P03372 whole entry, looked up): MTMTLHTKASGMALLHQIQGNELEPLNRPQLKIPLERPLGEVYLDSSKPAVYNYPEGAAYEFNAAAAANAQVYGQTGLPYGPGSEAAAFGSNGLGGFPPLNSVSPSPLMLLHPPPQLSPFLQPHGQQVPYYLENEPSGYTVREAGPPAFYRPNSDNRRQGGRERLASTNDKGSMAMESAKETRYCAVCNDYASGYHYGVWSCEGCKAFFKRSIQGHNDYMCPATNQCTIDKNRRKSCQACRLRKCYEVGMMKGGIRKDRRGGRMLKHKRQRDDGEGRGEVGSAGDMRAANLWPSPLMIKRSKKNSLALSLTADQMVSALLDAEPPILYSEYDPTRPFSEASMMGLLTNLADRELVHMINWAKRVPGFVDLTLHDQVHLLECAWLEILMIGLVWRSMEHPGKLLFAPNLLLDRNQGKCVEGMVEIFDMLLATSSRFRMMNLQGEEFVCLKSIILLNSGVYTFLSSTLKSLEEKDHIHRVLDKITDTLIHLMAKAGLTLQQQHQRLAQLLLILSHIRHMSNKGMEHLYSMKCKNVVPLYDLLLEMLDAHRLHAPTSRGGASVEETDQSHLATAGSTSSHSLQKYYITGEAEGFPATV
How it was run: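 Quantitative high-throughput screen in VM7Luc4E2 cells: compound plus 0.1 nM E2 (final), 22 h, 37C, 5% CO2; ONE-Glo added, 30 min room temperature, luminescence measured.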

[5] = qHTS assay to identify small molecule HDAC inhibitors - cell viability counter screen (AID 1259365); also: series mostly up to about 92 µM; nearly all actives have a fitted effect of over 50% in size
How it was run: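 Measured quantity is CellTiter-Glo luminescence from wild-type HCT-116 cells after compound incubation of 2hr at 37C, 5% CO2; reagent developed 30min at room temperature.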

[6] = qHTS assay to identify small molecule agonists of the sonic hedgehog signaling (Shh) pathway - cell viability counter screen (AID 1259366); also: nearly all actives have a fitted effect of over 50% in size; also: potency is read from the fitted curve at half-maximal effect
How it was run: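 In quantitative high-throughput format, 3T3 Gli1-Luc cells were exposed to compounds for 24hr and multiplexed for viability using CellTiter-Fluor, incubated 1hr at 37C before the fluorescence read.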

[7] = qHTS assay to identify small molecule antagonists of the sonic hedgehog signaling (Shh) pathway - cell viability counter screen (AID 1259367); also: nearly all actives have a fitted effect of over 55% in size; also: potency is read from the fitted curve at half-maximal effect
How it was run: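 NIH/3T3-derived Gli1-Luc reporter cells, 2,000/well, plated 4 hr before compound addition, then stimulated with conditioned medium for 24 hr at 37C. Viability measured in the same wells by CellTiter-Fluor fluorescence, reagent added at 23 hr for 1 hr.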

[8] = qHTS assay to identify small molecule agonists of the sonic hedgehog signaling (Shh) pathway (AID 1259368; calls by dose curve;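 also: NIH/3T3-derived 3T3Gli1-Luc cells carrying a stable Gli1-driven firefly luciferase reporter; series mostly up to about 92 µM; nearly all actives have a fitted effect of over 15% in size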)
How it was run: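 Luminescent signal was taken as a measure of Gli1-controlled luciferase expression in stably transfected NIH/3T3-derived cells that had been treated for 24 hr with compounds delivered in DMSO.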

[9] = qHTS assay to identify small molecule antagonists of the sonic hedgehog signaling (Shh) pathway (AID 1259369; calls by dose curve; also: nearly all actives have a fitted effect of over 45% in size; also: potency is read from the fitted curve at half-maximal effect)
How it was run: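 Screening used 3T3Gli1-Luc cells at 2,000 per well, compounds delivered in DMSO, and conditioned medium as agonist stimulus; plates incubated 24hr at 37 C and 5% CO2 before a 30min luciferase step.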

[10] = biological target: Estrogen receptor beta (Homo sapiens) (UniProt Q92731); assay: qHTS assay to identify small molecule agonists of the estrogen receptor beta (ER-beta) signaling pathway (AID 1259377; active = well fitted activation curve with a large enough effect in the signal ratio in the repeat runs, not every such curve was filed as active; the % refers to the signal ratio)
Chain of Estrogen receptor beta (Homo sapiens) (Q92731 whole entry, looked up): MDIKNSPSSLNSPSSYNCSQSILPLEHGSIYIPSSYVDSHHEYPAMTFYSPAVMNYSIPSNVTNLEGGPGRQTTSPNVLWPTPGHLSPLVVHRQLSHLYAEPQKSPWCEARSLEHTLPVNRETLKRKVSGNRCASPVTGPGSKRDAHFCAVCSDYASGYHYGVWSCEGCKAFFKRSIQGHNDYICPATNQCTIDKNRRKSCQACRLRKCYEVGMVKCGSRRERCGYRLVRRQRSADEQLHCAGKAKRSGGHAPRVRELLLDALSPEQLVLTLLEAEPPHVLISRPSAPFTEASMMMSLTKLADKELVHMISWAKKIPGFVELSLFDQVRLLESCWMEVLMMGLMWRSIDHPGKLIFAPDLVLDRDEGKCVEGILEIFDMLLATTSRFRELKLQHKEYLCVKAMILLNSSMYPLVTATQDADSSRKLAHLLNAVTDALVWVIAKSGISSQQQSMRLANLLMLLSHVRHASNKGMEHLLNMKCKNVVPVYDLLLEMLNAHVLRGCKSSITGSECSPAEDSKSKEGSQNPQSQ
How it was run: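 Reporter cells (HEK293T, ER-beta-UAS-bla) receive compounds or DMSO after a 6 hr pre-incubation. They then incubate 16 hr at 37C/5% CO2, and fluorescence from LiveBLAzer B/G substrate is measured after 2 hours at room temperature.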

[11] = qHTS assay to identify small molecule agonists of the androgen receptor (AR) signaling pathway in the presence of an antagonist - cell viability counter screen (AID 1259379); also: nearly all actives have a fitted effect of over 25% in size; also: potency is read from the fitted curve at half-maximal effect
How it was run: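 In MDA-kb2 cells (human breast carcinoma, MMTV-luciferase), compounds at 15 concentrations plus 3.0uM nilutamide; 16 hr, 37C, 0% CO2; CellTiter-Fluor fluorescence read for viability.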

[12] = qHTS assay to identify small molecule agonists of the estrogen receptor beta (ER-beta) signaling pathway - cell viability counter screen (AID 1259380); also: nearly all actives have a fitted effect of over 30% in size; also: potency is read from the fitted curve at half-maximal effect
How it was run: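 Viability of ER-beta-UAS-bla HEK293T cells was determined by CellTiter-Glo luminescence following 16 hr treatment with test compounds at 37C.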

[13] = qHTS assay to identify small molecule antagonists of the estrogen receptor beta (ER-beta) signaling pathway - cell viability counter screen (AID 1259382); also: series mostly up to about 92 µM; nearly all actives have a fitted effect of over 55% in size
How it was run: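 Tox21 10K library tested in qHTS format on ER-beta-bla HEK293T cells stimulated with 1nM E2; 16 hr treatment at 37C. Same-well CellTiter-Glo luminescence served as the cell viability measure.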

[14] = biological target: Estrogen receptor (Homo sapiens) (UniProt P03372); assay: qHTS assay to identify small molecule agonists of the estrogen receptor alpha (ER-alpha) signaling pathway in the presence of an antagonist (AID 1259383; calls by dose curve; also: top concentration of the series differs between compounds; nearly all actives have a fitted effect of over 15% in size)
How it was run: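 In VM7Luc4E2 cells, 4,000 per well, compounds at 15 concentrations were co-incubated 22hr at 37C with 10.0nM final ICI-182,780. Luminescence from the stably transfected 4×ERE-luciferase reporter was recorded 30min after ONE-Glo addition.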

[15] = qHTS assay to identify small molecule agonists or antagonists of the thyroid stimulating hormone receptor (TSHR) signaling pathway - wild type cell line counter screen (AID 1259384; calls by dose curve)
How it was run: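 Wild-type Hek293 cells, 800/well, 18 h at 37C, then compound with Ro20-1724 for 30 min RT. cAMP by HTRF (cAMP-d2/anti-cAMP cryptate), 1 h RT, fluorescence read. 15 concentrations, triplicates.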

[16] = biological target: Androgen receptor (Homo sapiens) (UniProt P10275); assay: qHTS assay to identify small molecule antagonists of the androgen receptor (AR) signaling pathway using the MDA cell line in the presence of 0.5 nM R1881 (AID 1259243); also: nearly all actives have a fitted effect of over 50% in size; also: potency is read from the fitted curve at half-maximal effect
Chain of Androgen receptor (Homo sapiens) (P10275 whole entry, looked up): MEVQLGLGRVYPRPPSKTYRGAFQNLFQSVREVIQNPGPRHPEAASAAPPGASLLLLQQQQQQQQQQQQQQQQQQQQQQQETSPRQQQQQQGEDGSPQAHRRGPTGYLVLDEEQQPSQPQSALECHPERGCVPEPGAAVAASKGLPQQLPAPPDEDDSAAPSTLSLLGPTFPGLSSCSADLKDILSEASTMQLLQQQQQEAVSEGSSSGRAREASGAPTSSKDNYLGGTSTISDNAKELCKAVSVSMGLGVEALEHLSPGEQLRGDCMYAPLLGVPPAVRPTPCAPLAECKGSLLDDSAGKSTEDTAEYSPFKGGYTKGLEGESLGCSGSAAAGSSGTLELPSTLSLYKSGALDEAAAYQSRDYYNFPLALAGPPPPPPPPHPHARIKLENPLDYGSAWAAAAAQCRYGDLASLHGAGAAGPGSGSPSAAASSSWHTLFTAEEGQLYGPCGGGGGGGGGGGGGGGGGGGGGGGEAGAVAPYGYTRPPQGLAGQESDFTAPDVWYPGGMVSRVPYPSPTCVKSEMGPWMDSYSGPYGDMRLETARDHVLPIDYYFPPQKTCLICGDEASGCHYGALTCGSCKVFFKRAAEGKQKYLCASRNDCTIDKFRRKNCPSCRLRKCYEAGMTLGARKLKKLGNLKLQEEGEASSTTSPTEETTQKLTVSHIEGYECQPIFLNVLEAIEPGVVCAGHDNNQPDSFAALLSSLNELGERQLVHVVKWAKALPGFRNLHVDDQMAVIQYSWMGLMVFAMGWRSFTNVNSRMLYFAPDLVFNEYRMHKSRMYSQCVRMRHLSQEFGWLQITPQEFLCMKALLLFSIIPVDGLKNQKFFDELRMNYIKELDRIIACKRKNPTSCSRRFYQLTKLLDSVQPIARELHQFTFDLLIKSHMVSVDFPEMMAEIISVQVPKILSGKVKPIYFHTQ
How it was run: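 Inhibition of R1881 (0.5 nM final) induced reporter signal was measured in human MDA-kb2 cells; note the MMTV promoter also responds to GR. Exposure lasted 16 hr at 37C.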

[17] = qHTS assay to identify small molecule phospholipidosis (PLD) inducers (AID 1259344; active = well fitted curve in the direction sought with a large enough effect; an effect the other way counts as inactive or inconclusive)
How it was run: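 HepG2 cells, 900/well, treated with compound plus LipidTOX Red for 24 h at 37 C; amiodarone positive and DMSO negative controls. Fixed with paraformaldehyde/Hoechst, then high-content imaging scored LipidTOX pit count and integrated intensity per well and per cell.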

[18] = biological target: Androgen receptor (Homo sapiens) (UniProt P10275); assay: qHTS assay to identify small molecule agonists of the androgen receptor (AR) signaling pathway in the presence of an antagonist (AID 1259381; calls by dose curve; also: nearly all actives have a fitted effect of over 15% in size; also: potency is read from the fitted curve at half-maximal effect)
How it was run: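 Here, 15-concentration compound series were pin-transferred onto MDA-kb2 MMTV-luciferase cells already dosed with nilutamide (3.0uM final). After 16hr at 37C, ONE-Glo was added and luminescence read 30min later at room temperature.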

[19] = qHTS assay to identify small molecule HDAC inhibitors (AID 1259364); also: top concentration of the series differs between compounds; nearly all actives have a fitted effect of over 45% in size
How it was run: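 Endogenous HDAC class I/II activity was measured in wild-type HCT-116 cells by HDAC-Glo luminescence after 2 h compound treatment.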

[20] = biological target: Estrogen receptor beta (Homo sapiens) (UniProt Q92731); assay: qHTS assay to identify small molecule antagonists of the estrogen receptor beta (ER-beta) signaling pathway (AID 1259378; active = well fitted inhibition curve with a large enough effect in the signal ratio in the repeat runs, not every such curve was filed as active; the % refers to the signal ratio; also: potency is read from the fitted curve at half-maximal effect)
How it was run: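 ER-beta-UAS-bla HEK293T cells in 2% charcoal-stripped FBS medium treated with compound plus 1nM final 17-beta-estradiol for 16 hr at 37C. Beta-lactamase reporter read by FRET substrate fluorescence after 2 hours at room temperature.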

Compound	Potency [1]	Potency [2]	Potency [3]	Potency [4]	outcome [5]	Potency [6]	Potency [7]	Potency [8]	Potency [9]	Potency [10]	Potency [11]	Potency [12]	Potency [13]	Potency [14]	outcome [15]	Potency [16]	outcome [17]	Potency [18]	Potency [19]	Potency [20]
CCOC(=O)C(C)OC(=O)c1cc(Oc2ccc(C(F)(F)F)cc2Cl)ccc1[N+](=O)[O-] (configuration not stated)	inactive	inactive	inactive	inactive	inactive	inactive	inactive	inactive	inactive	inactive	inactive	inactive	inactive	inactive	inactive	–	–	–	–	–
Nc1ccc(Cl)cc1N	inactive and 21.9 µM (active)	inactive	inactive	–	inactive	inactive	inactive	–	inactive and 30.6 µM (active)	–	inactive	54.5 µM (active)	–	–	inactive	inactive	inactive	4.86 µM (active)	–	–
c1ccc(P(c2ccccc2)c2ccccc2)cc1	inactive	inactive	inactive	inactive	inactive	inactive	inactive	inactive	inactive and 17.2 µM (active)	–	inactive	inactive	inactive	inactive	inactive	–	–	–	inactive	inactive
O=c1oc2ccccc2c(O)c1C(CC(O)c1ccc(-c2ccc(Br)cc2)cc1)c1ccccc1 (configuration not stated)	inactive	inactive	inactive	inactive	inactive	inactive	inactive	inactive	inactive	inactive	inactive	inactive	inactive	inactive	–	–	inactive	–	inactive	23 µM (active)
C#CCOS(=O)OC1CCCCC1Oc1ccc(C(C)(C)C)cc1 (configuration not stated)	inactive	inactive	6.11 µM (active)	8.64 µM (active) and 15.4 µM (active)	inactive	24.4 µM (active) and 54.5 µM (active)	21.7 µM (active) and 27.3 µM (active)	inactive	687 nM (active) and 2.17 µM (active)	inactive	5.45 µM (active)	27.3 µM (active)	inactive	inactive	inactive	–	–	–	inactive	5.45 µM (active) and 4.86 µM (active)
c1cc(OCC2CO2)ccc1Cc1ccc(OCC2CO2)cc1 (configuration not stated)	inactive	inactive	inactive	inactive	inactive	27.3 µM (active)	61.1 µM (active)	inactive	19.4 µM (active) and 21.7 µM (active)	–	inactive	48.6 µM (active)	–	inactive	inactive	inactive	–	inactive	inactive	–
Clc1nc(Cl)nc(Cl)n1	inactive	inactive	inactive	inactive	inactive	inactive	inactive	inactive	inactive	–	inactive	inactive	inactive	inactive	–	–	–	–	inactive	–
CC(C)c1ccc(CO)cc1	inactive	inactive	inactive	inactive	inactive	inactive	inactive	inactive	inactive	–	inactive	inactive	inactive	inactive	inactive	–	–	–	inactive	–
CCN(CC)C(=O)/C(Cl)=C(\C)OP(=O)(OC)OC	inactive	inactive	inactive	inactive	inactive	inactive	inactive	inactive	inactive	–	inactive	inactive	–	inactive	inactive	inactive	inactive	inactive	inactive	–
CCCCC(CC)COC(=O)Cl (configuration not stated)	inactive and 38.9 µM (active)	inactive	inactive	inactive	inactive	inactive	inactive	inactive	inactive	inactive	inactive	inactive	–	inactive	inactive	–	–	–	inactive	inactive
COc1ccc(C=O)cc1	inactive	inactive	inactive	inactive	inactive	inactive	inactive	inactive	inactive	–	inactive	inactive	inactive	inactive	inactive	–	–	–	inactive	–
COC(=O)c1sccc1S(=O)(=O)NC(=O)Nc1nc(C)nc(OC)n1	inactive	inactive	inactive	inactive	inactive	inactive	inactive	inactive	inactive	–	inactive	inactive	–	inactive	inactive	–	–	–	inactive	inactive
Cc1c(COC(=O)[C@@H]2[C@H](/C=C(\Cl)C(F)(F)F)C2(C)C)cccc1-c1ccccc1	inactive	inactive	inactive	inactive	inactive	inactive	inactive	inactive	inactive	inactive	inactive	inactive	inactive	inactive	inactive	–	–	–	inactive	inactive
O=P(Oc1ccccc1)(Oc1ccccc1)Oc1ccccc1	inactive	inactive	inactive	inactive	inactive	inactive	inactive	inactive	1.08 µM (active) and 2.43 µM (active)	–	inactive	34.4 µM (active)	inactive	inactive	inactive	–	–	–	inactive	–
CC(C)(OOC(C)(C)c1ccccc1)c1ccccc1	inactive	inactive	inactive	–	inactive	inactive	inactive	inactive	inactive	inactive	inactive	inactive	–	–	inactive	24 µM (active)	–	inactive	–	–
